Experimental data: PubChem BioAssay AID1650 (Southern Research Specialized Biocontainment Screening …, 2009)
Potency and affinity values are given separately. Activity calls are given as the source filed them. No rule for the calls is given here.

Assay: host cell cytotoxicity of antiviral hits, dose response, cytotoxicity control for West Nile virus antiviral project, secondary assay (AID 1650)
Conditions: Mammalian host cell viability, cytotoxicity counter-screen; series mostly up to 10 µM; viability: at the top concentration

SMILES	viability
CC(C)(C)c1ccc(-c2nnc(SCC(=O)Nc3sc4c(c3C#N)CCCC4)o2)cc1	78.9% [at 20 µM] (inactive)
Cc1onc(-c2cccc(Cl)c2Cl)c1C(=O)O/N=C(\N)c1ccc([N+](=O)[O-])o1	80.5% (inactive)
COc1ccc(-c2csc(N(CCCN(C)C)C(=O)c3ccccc3Cl)n2)cc1	76.9% (inactive)
CCN(CC)CCCN1CC(O)=C(c2nc3ccccc3s2)C1=N	81.1% (inactive)
COc1ccc(C2Nc3ccc4ccccc4c3-c3c2c(=O)oc2ccccc32)cc1 (stereo not given)	77.4% (inactive)
OCCN(CCO)CC(O)COc1ccc(C23CC4CC(CC(C4)C2)C3)cc1 (stereo not given)	90.3% (inactive)
O=[N+]([O-])c1ccc(Cl)c(/C=N/n2c(C3CCCCC3)n[nH]c2=S)c1	75% [at 20 µM] (inactive)
COc1ccc(CN2[C@@H](CC(C)=O)c3ccc(/C=C/C(C)=O)cc3S2(=O)=O)cc1	71.2% (inactive)
Cc1coc(NC(=O)CSc2nc(-c3ccncc3)cc(C(F)(F)F)c2C#N)n1	82.6% (inactive)
CCCCc1nc2ccccc2c(N)c1CCC (tested in a mixture with another compound)	81.9% (inactive)
CCN1CCN(CCCNC(=O)C2CCCN(c3nc4c(C)cc(C)cc4s3)C2)CC1 (stereo not given)	86.5% (inactive)
Cc1ccc(-n2ncc(C(=O)Nc3ccc(Cl)cc3)c2C2CCNCC2)cc1C	82.5% [at 20 µM] (inactive)
Cc1ccc(-n2c(O)c(C=Nc3ccc4c(c3)OCO4)c3ccccc3c2=O)cc1C	79.1% [at 20 µM] (inactive)
CCOC(=O)c1cn(CC(=O)Nc2ccc(C(C)C)cc2)nn1	88.6% (inactive)
COc1ccc(CCNC(=O)c2cc3c(=O)n4cccc(C)c4nc3n(CCCN3CCOCC3)c2=N)cc1	79.9% (inactive)
O=C(/C=C/c1cccnc1)c1ccc(O)cc1	74.1% (inactive)
CCOc1ccc(NCc2cc3c(C(C)(C)C)nn(-c4ccccc4)c3[nH]c2=O)cc1	88.3% (inactive)
CC1CCCN(CCCNC(=O)c2ccc3c(c2)N(Cc2ccccc2F)C(=O)c2ccccc2S3(=O)=O)C1 (stereo not given)	85.2% (inactive)
Cc1ccc(S(=O)(=O)NCc2ccc(C(=O)NCCCN3CCC(Cc4ccccc4)CC3)cc2)cc1	82.9% [at 20 µM] (inactive)
CCOC(=O)c1cnc2ccc(OC)cc2c1Nc1ccc(N2CCN(C)CC2)cc1	79.1% (inactive)

SMILES	viability
Cc1ccc(Sc2nnc(Cc3ccccc3)c3ccccc23)cc1	81.4% (inactive)
CCn1nc(C)c(CN2CCc3c([nH]c4ccccc34)C2c2ccc(F)c(OC)c2)c1C (stereo not given)	87.8% [at 20 µM] (inactive)
O=[N+]([O-])c1ccc(COc2ccc(-c3[nH]ncc3-c3ccc(Cl)cc3)c(O)c2)cc1	82.4% (inactive)
C[C@H]1[C@H](C)CC[C@]2(C(=O)O)CC[C@]3(C)C(=CC[C@@H]4[C@@]5(C)C[C@@H](O)[C@H](O)C(C)(C)[C@@H]5CC[C@]43C)[C@H]12	103% (inactive)
Cn1cc([N+](=O)[O-])c(C(=O)Nc2ccn(C34CC5CC(CC(C5)C3)C4)n2)n1	74.4% (inactive)
CN(C)CCNc1oc(COc2ccc(-c3ccccc3)cc2)nc1C#N	84.9% (inactive)
O=C(c1cccc(S(=O)(=O)N2CCOCC2)c1)N1CCOCC1	89.1% (inactive)
Cc1ccc(C)c(N2CCN(CCCNC(=O)CCC(=O)N3CCOc4ccc(Cl)cc43)CC2)c1	81.1% (inactive)
Cc1cc(N2CCN(C)CC2)nc2ccc(NC(=S)N3CCN(c4ccccn4)CC3)cc12	73.7% (inactive)
COCCn1c(SCC(=O)Nc2nnc(C)s2)nnc1-c1ccncc1	94% [at 20 µM] (inactive)
COc1cc(NC(=O)c2cc([N+](=O)[O-])ccc2Br)ccc1NC(=O)c1ccco1	93.3% (inactive)
COc1cc2cc(CN(CCc3ccccc3C)C(=S)NCCCN(C)C)c(=O)[nH]c2cc1OC	88.3% (inactive)
CCN(CC)S(=O)(=O)c1ccc2c(c1)c(=O)c(C(=O)NCCc1ccc(OC)c(OC)c1)cn2C	92.3% [at 20 µM] (inactive)
O=C(COC(=O)CN1C(=O)c2ccccc2C1=O)Nc1ccc(S(=O)(=O)N2CCCC2)cc1	90.3% [at 20 µM] (inactive)
O=C(Nc1cccc(Cl)c1)Nc1cc(S(=O)(=O)N2CCCCC2)ccc1Cl	70.3% [at 20 µM] (inactive)
C/C(=N\OC(=O)c1ccc(F)cc1)c1nccs1	92.5% [at 20 µM] (inactive)
CCCCN(CC)CCCNC(=S)Nc1ccc2nc(N3CCN(CC)CC3)cc(C)c2c1	80% (inactive)
Cc1ccc2nc(N(CCCN(C)C)C(=O)c3cc(-c4cccs4)nc4ccccc34)sc2c1	81.7% (inactive)
COc1ccc(Cl)cc1NC(=O)c1nnn(CC(=O)Nc2cc(C)cc(C)c2)c1N	79.6% [at 20 µM] (inactive)
CCC1CCCCN1CCCNC(=O)c1ccc(/C=C2/Sc3ccccc3NC2=O)cc1 (stereo not given)	74.7% [at 20 µM] (inactive)
